Assay [1] in a line: ACEA_ER_80hr: ACEA Biosciences xCELLigence Real-Time Cell Analysis on Estrogen Receptor Agonism for Proliferation (AID 2282667; active = hit-call score of the fitted dose curve at least 0.9, where 1 is the maximum). The note with it: T47D proliferation, impedance (xCELLigence), 80 h. In short, it runs like this: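 Real-time impedance growth kinetics of human T-47D breast cells read 80 h after dosing, gain-of-signal fitted relative to DMSO. Compounds: 1:4 serial series, top final concentration 100 uM, n = 2.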

Assay [2] can be described thus: APR_HepG2_CellCycleArrest_24hr: Apredica 24-hour HepG2 Assay for Cell Cycle Arrest (AID 2282905).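 Note: cell cycle arrest scored as ratio of 2N to 4N nuclear DNA content.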 Conditions: imaging, actives raise or lower the signal. A digest of the protocol: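 Step one: dose HepG2 with test compounds, 0.39–200 uM, 0.5% DMSO, 24 hr. Step two: fix, permeabilize, stain nuclei with Hoechst 33342. Step three: image six fields per well at 20x, quantify DNA content, fit bidirectionally relative to DMSO.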

A short description of assay [3]: APR_HepG2_NuclearSize_24hr: Apredica 24-hour HepG2 Assay for Nuclear Size (AID 2282907). The note with it: high-content imaging, actives raise or lower the signal. In short, it runs like this: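 After fixation and permeabilization, 24-hr-treated HepG2 cells were stained with Hoechst 33342 and imaged on an ArrayScan (20x). Doses spanned 0.39–200 uM in duplicate. Nuclear diameter changes in either direction were fitted relative to 0.5% DMSO controls.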

Assay [4] is described as follows: APR_HepG2_CellLoss_24hr: Apredica 24-hour HepG2 Assay for Cell Loss (AID 2282908).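 For AC50: fit in both directions so a hit may be cell loss or gain.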 Conditions: high-content imaging. How it is done: APR_HepG2_24hr is a cell-based, multiplexed-readout assay that uses HepG2, a human liver cell line, with measurements taken at 24 hours after chemical dosing in a 384-well plate.APR_HepG2_CellLoss_24hr is one of 10 assay component(s) measured or calculated from the APR_HepG2_24hr assay. It is designed to make measurements of cell number, a form of viability reporter, as detected with fluorescence intensity signals by HCS Fluorescent Imaging technology.Data from the assay component APR_HepG2_CellLoss_24hr was analyzed into 1 assay endpoint. This assay endpoint, APR_HepG2_CellLoss_24hr, was analyzed with bidirectional fitting relative to DMSO as the negative control and baseline of activity. Using a type of viability reporter, measures of all nuclear dna for gain or loss-of-signal activity can be used to understand the viability at the cellular-level. Furthermore, this assay endpoint can be referred to as a secondary readout, because this assay has produced multiple assay endpoints where this one serves a viability function. To generalize the intended target to other relatable targets, this assay endpoint is annotated to the cell cycle intended target family, where the subfamily is proliferation.
Cells were treated with dimethyl sulfoxide (DMSO) as a solvent control at a final concentration of 0.5% v/v or with compounds in DMSO with a resulting final DMSO concentration of 0.5% v/v. Compound treatment was done at concentrations of 0.39, 0.78, 1.56, 3.12, 6.24, 12.5, 25, 50, 100, and 200 uM in duplicate on each plate. Cells were treated with compounds for 1, 24, or 72 hr. Carbonyl […] m-chloro-phenylhydrazone (CCCP) and taxol were used as positive controls for mitochondrial function and cytoskeletal stability, respectively; DMSO served as the negative control for this experiment. Cells were fixed by the direct addition of 50 uL formaldehyde in Hank's Balanced Salt Solution (HBSS) to a final concentration of 3.7%. After incubation in the fixation medium for 30 min at room temperature (293-298 K), cells were rinsed twice with HBSS and treated with cell permeabilization buffer (16 uL of 0.5% Triton X-100) for 10 min at room temperature (293-298 K) before labeling. For mitochondrial membrane potential and mitochondrial measurements, pre-fixed cells were incubated with 50 uL of MitoTracker Red CMXRos (Invitrogen) at a concentration of 250 nM for 30 min before fixation. In the remaining cases, post-fixed cells were labeled by incubation with a multiplexed mixture of primary antibodies in HBSS for 60 min at room temperature (293-298 K) to detect immunoreactivity of c-Jun (1:500), phospho-histone H3 (1:100), phospho-histone H2A.x (1:200), p53 (1:400), alpha-tubulin (1:200) and Hoechst 33342 (2 ug/mL). […]

A short description of assay [5]: APR_HepG2_MicrotubuleCSK_24hr: Apredica 24-hour HepG2 Assay for Microtubule CSK Stabilty (AID 2282909). Conditions: HepG2 microtubule cytoskeleton imaging, actives raise or lower the signal. A digest of the protocol:
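Microtubule stability is scored from tubulin immunofluorescence in fixed HepG2 cells imaged at 20x. Cells receive ten compound concentrations up to 200 uM for 24 h; taxol and DMSO serve as positive and negative controls.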

Assay [6] in a line: APR_HepG2_MitoticArrest_24hr: Apredica 24-hour HepG2 Assay for Mitotic Arrest (AID 2282910). The note with it: high-content imaging, actives raise or lower the signal. In short, it runs like this:
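HepG2, 24 hr dosing, 0.39–200 uM, 0.5% DMSO final. Formaldehyde-fixed, Triton-permeabilised, anti-phospho-histone H3 plus Hoechst. ArrayScan imaging at 20x; bidirectional fit vs DMSO baseline.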

Assay [7] in a line: APR_HepG2_MitoMembPot_24hr: Apredica 24-hour HepG2 Assay for Mitochondrial Membrane Potential (AID 2282911). Conditions: imaging, actives raise or lower the signal. A digest of the protocol:
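Mitochondrial membrane potential imaged via MitoTracker Red CMXRos (250 nM, 30 min pre-fixation) in fixed HepG2 cells with Hoechst nuclear identification. Ten concentrations 0.39–200 uM, 24 h treatment, 0.5% DMSO; CCCP as positive control.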

Assay [8] can be described thus: APR_HepG2_MitoMass_24hr: Apredica 24-hour HepG2 Assay for Mitochondrial Mass (AID 2282912). The note with it: high-content imaging, actives raise or lower the signal. A digest of the protocol: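 Readout: fluorescence of MitoTracker Red CMXRos (250 nM, added 30 min pre-fixation) in fixed HepG2 cells imaged by HCS. Exposure lasted 24 hr at 0.39–200 uM; increases and decreases were both fitted relative to DMSO.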

Assay [9] is described as follows: APR_HepG2_p53Act_24hr: Apredica 24-hour HepG2 Assay for p53 Activation (AID 2282913).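 Note: p53 protein immunofluorescence averaged per cell in HepG2 with Hoechst nuclei.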 The note with it: high-content imaging, actives raise or lower the signal. In short, it runs like this: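 Fluorescence imaging of formaldehyde-fixed HepG2 cells labelled for p53 and with Hoechst, 24 h after dosing (0.39–200 uM, duplicate wells, 0.5% v/v DMSO). Signal fitted in both directions relative to DMSO.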

Assay [10] in a line: APR_HepG2_CellCycleArrest_72hr: Apredica 72-hour HepG2 Assay for Cell Cycle Arrest (AID 2282914). Conditions: high-content imaging, actives raise or lower the signal. In short, it runs like this:
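Read-out: nuclear DNA content from Hoechst 33342 high-content imaging (20x, six fields/well) after 3.7% formaldehyde fixation, fitted bidirectionally against DMSO. Treatment was 72 h in HepG2, ten concentrations 0.39–200 uM, duplicate, 0.5% DMSO.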

Results filed as inconclusive are left out. Active and inactive are the calls of the source. Rule for the calls, unless noted: active = hit-call score of the fitted dose curve at least 0.9, where 1 is the maximum; inactive = score below 0.9.

Turning to `CCO[Si](CCC#N)(OCC)OCC`, in assay [1], the outcome was inactive.

As to `OC[C@@H](O)[C@H](O)[C@@H](O)[C@@H](O)CO`, in [1], the molecule was called inactive.

With `CCCC1CCC(=O)CC1`, the call in [1] was inactive.

Turning to `O=S(=O)(O)C(F)(F)C(F)(F)OC(F)(F)C(F)(F)F`, in assay [1], the molecule was called inactive.

With `CC(C)OB(OC(C)C)OC(C)C`, in assay [1], the molecule was classed as inactive.

`NC(=O)NC(N)=O`: the molecule was classed as inactive in assay [1].

Consider `C=CCCCCCCCCC(=O)OCC`, for which, in [1], the result was inactive.

On to `C[C@]12CC[C@@H]3c4ccc(O)cc4CC[C@H]3[C@@H]1CC[C@@H]2O`, for which the result in assay [2], in [3], in assay [7], in assay [8] and in assay [10] was inactive. Moreover, the AC50 in [4] was 18.7 µM (active); in assay [5] it was 32.4 µM (active); in assay [6] it was 22.6 µM (active); in assay [9], 25.1 µM (active).

For the molecule `O=c1cc(-c2ccc(O)cc2)oc2cc(O)cc(O)c12`, in assay [1], the AC50 is 1.33 µM (active).

Take `O=C(c1ccc(OCCN2CCCCC2)cc1)c1c(-c2ccc(O)cc2)sc2cc(O)ccc12`: the outcome in [2], in assay [3], in assay [4], in [5], in assay [6] and in assay [7] was inactive. The result in assay [8], in assay [9] and in assay [10] was inactive.

For the molecule `[O-]/[N+](=N\O)c1ccccc1`, in assay [1], the molecule was called inactive.

As to `CC1=CC(C)C(C=O)C(C)C1` (centres undefined) (tested in a mixture with another compound), the outcome in assay [1] was inactive.

Regarding `CC(=O)C1=C(C)[C@@H]2C[C@@]3(C1)[C@H](C)CC[C@H]3C2(C)C`, in [1], the molecule was called inactive.

Turning to `CCCCCC1C(=O)CCC1CC(=O)OC` (centres undefined), the AC50 in assay [1] is 50 µM (active).

Take `CC(=O)CCc1ccc(O)cc1`: the molecule was called inactive in assay [1].

For `[Na+]`, in assay [1], the call was inactive.

As to `C/C=C(\C)C(=O)OC/C=C(\C)CCC=C(C)C`, in assay [1], the outcome was inactive.

In the case of `C[Si]1(C)N[Si](C)(C)N[Si](C)(C)N1`, the outcome in assay [1] was inactive.

Take `CCO[Si](CC)(OCC)OCC`: in [1], the outcome was inactive.

Take `CC/C=C/CCCCCCCCCCOC(C)=O`: in assay [1], the outcome was inactive.

Turning to `CC(=O)c1cccnc1`, the call in assay [1] was inactive.

As for `COc1ccc(N)c(C)c1`, the AC50 in assay [1] is 43.5 µM (active).

As for `C#C[C@]1(O)CC[C@H]2[C@@H]3CCc4cc(O)ccc4[C@H]3CC[C@@]21C`, the AC50 in [2] was 36.8 µM (active); in assay [4] it was 24.3 µM (active); in assay [6] it was 10.9 µM (active); in [9], 87.5 µM (active); in assay [10], 27.9 µM (active). Also, the molecule was classed as inactive in [3], in assay [5], in assay [7] and in [8].

For `CC(=O)c1ccc2ccccc2c1`, the call in assay [1] was inactive.

Consider `C=CC(C)(CCC=C(C)C)OC(=O)CC` (centres undefined), for which the molecule was called inactive in assay [1].

On to `Cc1ccccc1S`, for which the result in [1] was inactive.

On to `CCCc1ccc(O)cc1`, for which the AC50 in assay [1] is 50 µM (active).

Consider `CNC(=C[N+](=O)[O-])NCCSCc1ccc(CN(C)C)o1`, for which the molecule was called inactive in assay [1].

For the molecule `CCCCCCCCCCCCS`, the molecule was classed as inactive in [1].

As for `CCCCC1CCCCC(=O)O1` (centres undefined), the molecule was classed as inactive in assay [1].

The term AC50 denotes the concentration giving half of the maximal activity seen.

For the origin of these results see PubChem BioAssay (EPA / NIEHS).
